From PMC4242493, “Sequence specificity incompletely defines the genome-wide occupancy of Myc” come the findings set out here.

Whole data set: some 33,000 sequences, median “normalized occupancy” near 0.075, cut for the highest 2% near 0.095. The full list was thinned out, with the highest values kept by preference.

Sequence of MaxL homodimer (P61244 whole entry): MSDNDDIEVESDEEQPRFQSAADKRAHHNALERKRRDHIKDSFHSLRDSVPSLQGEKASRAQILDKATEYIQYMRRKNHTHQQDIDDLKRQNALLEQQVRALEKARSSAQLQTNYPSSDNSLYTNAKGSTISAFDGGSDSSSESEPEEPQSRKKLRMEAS

This assay concerns the target MaxL homodimer (Homo sapiens, UniProt P61244 1-160). The assay can be described thus: universal protein-binding microarray (PBM); PBS-based mixture, 10 nM His-tagged protein dimer, 2% milk, 200 ng/uL BSA, 50 ng/uL salmon testes DNA, 0.02% TX-100; detection with Alexa 488 anti-His antibody;; high values mean tight binding. The conditions noted are these: protein: recombinant; tags: C-terminal His-tag (pET21a); chain copies: 2; dsDNA, one strand shown. Summed up: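 His-tagged protein dimer at 10 nM was bound to Agilent 4 x 44 K 'all 10-mer' universal arrays and detected with 10 ng/μL fluorophore-conjugated anti-His antibody on a GenePix 4400A, giving an intensity per 8-mer. Binding occupancy normalises each intensity to the top-ranked one.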
In the case of CCTGCTGA, the binding signal is 0.0756 normalized occupancy.

Consider CCCACGAG, for which the binding signal was determined as 0.0996 normalized occupancy. Consider AATACATG, for which the binding signal was found to be 0.0934 normalized occupancy. Then ACGTGGTG, with 0.1 normalized occupancy. In the case of GATGCTAA, the binding signal came to 0.0749 normalized occupancy.

As to CACACGAG, the binding signal was determined as 0.0978 normalized occupancy. Regarding ACCGTGAT, the binding signal is 0.0871 normalized occupancy. Then AGCATATG, with 0.103 normalized occupancy; and GCGTGAGA, with 0.0965 normalized occupancy. Then CATGTTCG, with 0.0882 normalized occupancy; and ATGATGCG, with 0.0869 normalized occupancy. Then ATGAAGCA, with 0.082 normalized occupancy; and AGCCAACA, with 0.0808 normalized occupancy; and GTATGCGA, with 0.0727 normalized occupancy.

Consider AACCACGT, for which the binding signal turned out to be 0.123 normalized occupancy. Then CTACGCCA, with 0.0777 normalized occupancy; and CTACACGA, with 0.0821 normalized occupancy.

As for CACGTGGG, the binding signal was determined as 0.707 normalized occupancy. As for ATACACGA, the binding signal came to 0.0889 normalized occupancy. Consider GTCACCTA, for which the binding signal was 0.0725 normalized occupancy. ATGATGTG: the binding signal came to 0.088 normalized occupancy. Then AAGTTCAG, with 0.0751 normalized occupancy; and GAGTTGCC, with 0.0729 normalized occupancy. Then CCGCATCC, with 0.0787 normalized occupancy; and AGACCATC, with 0.0766 normalized occupancy. Then AATGCACT, with 0.0779 normalized occupancy; and ATTCAGCA, with 0.0725 normalized occupancy; and CTCATTCC, with 0.0776 normalized occupancy. As for ATTGATTG, the binding signal worked out at 0.0769 normalized occupancy. Then CCAGTTGC, with 0.0718 normalized occupancy; and CTATGGGC, with 0.0769 normalized occupancy. For the sequence ACACTGAC, the binding signal amounted to 0.0742 normalized occupancy. Consider CCATGCCA, for which the binding signal was found to be 0.0875 normalized occupancy. As for ACATGCTC, the binding signal is 0.106 normalized occupancy. For CATACATA, the binding signal came to 0.0846 normalized occupancy. Then ATGCATGC, with 0.126 normalized occupancy; and TGCATACA, with 0.085 normalized occupancy. Then CATGGGGC, with 0.0935 normalized occupancy; and GACGCTTA, with 0.0768 normalized occupancy; and CAACACGA, with 0.0817 normalized occupancy.

Consider CCGCATTC, for which the binding signal was 0.072 normalized occupancy. For CCACCTCG, the binding signal was 0.0794 normalized occupancy. As for ATACGCAT, the binding signal was determined as 0.0968 normalized occupancy. For AGCATTGA, the binding signal stood at 0.0777 normalized occupancy. With ACCATATG, the binding signal amounted to 0.118 normalized occupancy.

On to CAACATGC, for which the binding signal came to 0.094 normalized occupancy. Then GGTCTTTA, with 0.0763 normalized occupancy. Then ACAACTGT, with 0.0734 normalized occupancy. For CCACACCA, the binding signal came to 0.0899 normalized occupancy. Then GAGCATAA, with 0.0797 normalized occupancy; and AATAGTAA, with 0.0776 normalized occupancy.

For the sequence CGCATCTC, the binding signal is 0.0769 normalized occupancy. Then ACCCATGA, with 0.0882 normalized occupancy; and GCACACGC, with 0.1 normalized occupancy; and TCGTAAAA, with 0.0794 normalized occupancy. Then ACGCCTGC, with 0.0743 normalized occupancy; and AGTATGAG, with 0.0766 normalized occupancy; and CAAGGGAA, with 0.0781 normalized occupancy.

With CGAATAGA, the binding signal came to 0.0736 normalized occupancy.

On to AAGTGGTG, for which the binding signal worked out at 0.0758 normalized occupancy.

Regarding AAGCTATC, the binding signal stood at 0.0722 normalized occupancy.

With CCACATAA, the binding signal was found to be 0.0799 normalized occupancy. Take CGCATTTC: the binding signal is 0.0783 normalized occupancy. Then ACCCCATC, with 0.0823 normalized occupancy; and AATGGCTC, with 0.0777 normalized occupancy; and AAACGCGT, with 0.08 normalized occupancy. Then AGATTATC, with 0.0807 normalized occupancy; and AGACATGG, with 0.0832 normalized occupancy. Then CACGTGCA, with 0.588 normalized occupancy; and CCTTAGCC, with 0.0725 normalized occupancy.

For the sequence AACACGAA, the binding signal was 0.0741 normalized occupancy.

For the sequence AACATGCC, the binding signal came to 0.089 normalized occupancy. Then AACGAGGG, with 0.0775 normalized occupancy. On to TACGCATA, for which the binding signal is 0.0842 normalized occupancy. Then ACCATGAT, with 0.084 normalized occupancy; and ATGACATA, with 0.0825 normalized occupancy. Then GCACGTGC, with 0.834 normalized occupancy. For the sequence CACGAGTC, the binding signal was found to be 0.0906 normalized occupancy.

Consider ACCATGTG, for which the binding signal was 0.225 normalized occupancy. Then TGGCTAAA, with 0.074 normalized occupancy; and CACACACG, with 0.0916 normalized occupancy; and CAGGCATA, with 0.0804 normalized occupancy. For the sequence TACCTTAA, the binding signal was determined as 0.072 normalized occupancy. Then CATGCGGC, with 0.121 normalized occupancy; and AATGCGAG, with 0.0746 normalized occupancy; and ACCACGTC, with 0.0945 normalized occupancy.

For the sequence CCTTAACA, the binding signal amounted to 0.0794 normalized occupancy. CAGGTGTA: the binding signal was 0.0957 normalized occupancy. Regarding CGTGCTTC, the binding signal was found to be 0.0896 normalized occupancy. Then ACGTAGCG, with 0.0805 normalized occupancy. With ATACGAGG, the binding signal was 0.084 normalized occupancy.

For GGGCGTGA, the binding signal stood at 0.0932 normalized occupancy. Then CTCGCGTA, with 0.0788 normalized occupancy. Then CATTGACG, with 0.0792 normalized occupancy; and AACCCATT, with 0.0783 normalized occupancy; and ACGTGAAT, with 0.0824 normalized occupancy. As for ATAGCTTC, the binding signal came out at 0.074 normalized occupancy.

As to ATGCGGAG, the binding signal is 0.0844 normalized occupancy. Then GAAATTTA, with 0.0725 normalized occupancy; and CCAATTGG, with 0.0757 normalized occupancy; and ACGTGTTA, with 0.109 normalized occupancy. ATGCCACC: the binding signal was 0.0841 normalized occupancy. Then AGATGCGC, with 0.077 normalized occupancy. Then TCAAATAA, with 0.0786 normalized occupancy.

Consider CGGCATGA, for which the binding signal was 0.0962 normalized occupancy. Then AGCATACA, with 0.087 normalized occupancy; and GCACGCAC, with 0.0902 normalized occupancy; and CGTGTGAC, with 0.0871 normalized occupancy. Regarding CCCGTGCA, the binding signal is 0.0874 normalized occupancy. Then AATGCACC, with 0.0777 normalized occupancy. In the case of ATCATGCC, the binding signal stood at 0.0958 normalized occupancy.
